NS1 function inh – inhibitors of influenza NS1 protein function | Potency, µM (series often up to 46.1 µM), without a hit: top-dose activity, positive = more growth | 0.4% of 270,000 active; calls by dose curve; note: potency is the fitted concentration of half-maximal effect; actives are rising curves; nearly all actives have a fitted effect of over 50% in size
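S. cerevisiae expressing influenza A NS1, grown in glucose, washed, then diluted 1:100 into pH 6.0 -URA galactose medium with 23 nl compound. Growth recovery read as OD600; NS1-free strain serves as control.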
Tb PYK inh – blocks Trypanosoma brucei pyruvate kinase. Q57TT1. TbPYK enzyme, Kinase-Glo Plus ATP luminescence, 45 min. Potency, µM (titrated, usually from 76.8 µM), without a hit: top-dose activity, negative = inhibition, actives largely listed as inhibitors. 0.12% of 410,000 active. AID 624173; note: potency is the fitted concentration of half-maximal effect; % is set by controls: 0 for no effect and ±100 for the full control effect; nearly all actives have a fitted effect of over 50% in size
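Luminescent Kinase-Glo Plus end-point after 45 min room-temperature reaction of T. brucei pyruvate kinase started with 130 uM ADP (final). Buffer TEA 50 mM pH 7.2 with KCl, MgCl2, BSA, Tween-20; titration-based qHTS with fitted concentration-effect curves.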
SARS PLP yeast – blocks SARS-CoV papain-like protease in a yeast assay | 0.19% of 330,000 active | Potency, µM (titrated, usually from 32.9 µM), for the others: at the top dose activity, positive = growth rescue, usual class: activators | AID 485353 | S. cerevisiae expressing SARS-CoV PLpro, growth rescue; calls by dose curve; note: potency is the fitted concentration of half-maximal effect; 0% is about no effect; nearly all actives have a fitted effect of over 55% in size
CHX counter – counter-screen hit for Shiga toxin inhibitors, cycloheximide | AID 2314 | max response, % | cell reporter, cycloheximide protein synthesis inhibition counterscreen | 12% of 300,000 active; in the data active = max response mostly above about 13%, no sharp cut-off; inactive = mostly below about 14%; note: read at 38.3 µM for the half of the compounds with a filed dose; 0% is about no effect
LmPK inhibitor – LmPK (Leishmania mexicana) enzyme inhibition | Q27686 | purified LmPK, Kinase-Glo ATP luminescence, 1 h | Potency, µM (titrated, usually from 57.5 µM), for the others: at the highest dose activity change, negative = inhibition, usual class: inhibitors | 0.37% of 290,000 active | AID 1721; note: potency is the fitted concentration of half-maximal effect; % is set by controls: 0 for no effect and ±100 for the full control effect
Target sequence (Q27686 whole entry, looked up): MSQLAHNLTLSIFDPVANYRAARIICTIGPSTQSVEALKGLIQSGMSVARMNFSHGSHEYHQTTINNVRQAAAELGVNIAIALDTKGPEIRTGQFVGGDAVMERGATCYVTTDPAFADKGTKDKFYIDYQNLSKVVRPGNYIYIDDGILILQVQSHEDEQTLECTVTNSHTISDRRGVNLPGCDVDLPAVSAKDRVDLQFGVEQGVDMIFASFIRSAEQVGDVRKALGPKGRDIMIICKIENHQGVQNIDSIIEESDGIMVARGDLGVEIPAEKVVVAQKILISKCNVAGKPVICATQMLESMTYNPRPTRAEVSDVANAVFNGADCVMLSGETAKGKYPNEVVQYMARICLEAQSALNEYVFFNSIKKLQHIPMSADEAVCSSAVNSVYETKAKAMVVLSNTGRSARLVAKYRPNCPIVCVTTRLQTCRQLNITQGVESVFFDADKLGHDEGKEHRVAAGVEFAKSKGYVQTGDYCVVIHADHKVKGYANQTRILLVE
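Pyruvate kinase activity monitored as ATP production (luciferase luminescence). Conditions: 0.1 nM enzyme, 0.5 mM PEP, 0.1 mM ADP, 1 h, RT; normalized against uninhibited and no-enzyme wells.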
Shiga inhibitor – blocks Shiga toxin action in Vero cells | Vero cells, Shiga toxin protein synthesis inhibition reporter | AID 2315 | 9.2% of 290,000 active | inhibition, % at 38.7 µM; in the data active = inhibition mostly above about 28%, no sharp cut-off; inactive = mostly below about 43%; note: 0% is about no effect
* hit, by the source's call; ? = inconclusive; / = not tested or not shown; + = active, no number; [ ] = dose if it differs, or a comment. Shown is part of a subset that was picked to be rich in hits. Unless noted, calls come from the whole dose curve; as a rule, active = well fitted curve in the direction sought with a large enough effect; inconclusive = small, poorly fitted or top-dose-only effect, or another doubt; inactive = no such curve, though single readings can be large; an effect the other way counts as inactive or inconclusive.

SMILES	NS1 function inh	Tb PYK inh	SARS PLP yeast	CHX counter	LmPK inhibitor	Shiga inhibitor
O=C(Cc1sc(Nc2ccccc2)nc1-c1ccccc1)NCc1ccccc1	?	-17%	0%	31*	3%	63*
Cc1cccnc1NC(=O)c1sc2ccccc2c1Cl	-32%	0%	-16%	51*	-3%	90*
CCOC(=O)c1ccccc1NC(=O)c1sc2ccccc2c1Cl	/	-7%	/	/	/	/
O=C(COC(=O)c1cccc(Cl)c1Cl)NCCN1C(=O)CSC1=O	0%	-3%	-4%	5	0%	-4
COc1ccccc1C(=O)NC(=O)COC(=O)c1ccc([N+](=O)[O-])cc1Cl	/	2%	/	/	/	/
Cc1ccc(-c2noc(COc3ccccc3C)n2)cc1	-18%	4%	-21%	29*	-6%	55
COC(C(=O)Nc1ccc(S(=O)(=O)Nc2ccc(F)cc2)cc1)c1ccccc1 (centres undefined)	-8%	-7%	0%	-5	2%	-8
CSc1n[nH]c(NCc2ccc(Cl)cc2)n1	3%	/	25%	15*	1%	51*
O=[N+]([O-])C(Br)(CO)CO	/	10µM*	/	/	/	/
Cn1c(CCn2ccccc2=O)nc2cc(NC(=O)COc3ccccc3)ccc21	-12%	-1%	-3%	29*	-11%	18
Cc1cc(-n2c(C)cc(C(=O)CSc3nnc4sc5ccccc5n34)c2C)no1	-8%	-11%	5%	24*	2%	87*
Cc1ccc(NC(=O)c2ccc(OC(=O)C(C)Oc3ccc(Cl)cc3C)cc2)cc1 (centres undefined)	14%	-7%	0%	43*	5%	61*
CC1(C(=O)NS(=O)(=O)c2cccs2)CCN1C(=O)CCc1ccc(Cl)cc1Cl (centres undefined)	/	-4%	/	/	/	/
CN(C(=O)c1ccccc1OCc1ccc(Cl)cc1)c1ccccc1	6%	9%	0%	1	-3%	-19
COc1ccccc1C(=O)O/N=C(\c1ccccc1)c1ccncc1	/	-2%	-10%	0	8%	5
COc1ccc(Nc2nccc3c2nnn3C)cc1	1%	1%	-18%	45*	-12%	97*
Cc1cc(N)n2nc(C)c(-c3ccc(Cl)cc3)c2n1	-43%	5%	-6%	8	0%	6
Cc1cccc(C)c1NC(=O)CCc1nnc2ccc(N3CCCC3)nn12	12%	0%	3%	-2	0%	-9
COc1ccc(Nc2c(-c3ccc(C)o3)nc3cc(C)ccn23)cc1	/	-19%	/	/	/	/
Nn1c(COc2ccc(Cl)cc2)nc2ccccc2c1=O	-4%	1%	0%	24*	-2%	+
COc1ccc(-c2ccc(CN3C(C)C(=O)N(Cc4cn(CCC5OCCO5)nn4)CCS3(=O)=O)cc2)cn1 (centres undefined)	/	2%	/	/	/	/
CCOc1ccc(NC(=O)CCSc2ccc3ccccc3n2)cc1	-11%	2%	-28%	15*	2%	15
O=C1c2ccccc2C(=O)N1CCc1c[nH]c2ccccc12	-6%	-2%	-1%	48*	1%	95*
CCOCC(=O)N1CCc2ccccc21	-1%	-15%	6%	1	-8%	17
CCOc1ccccc1-c1nnc2n1N=C(c1cc(OC)ccc1OC)CS2	/	/	/	7	/	2
SMILES	NS1 function inh	Tb PYK inh	SARS PLP yeast	CHX counter	LmPK inhibitor	Shiga inhibitor
COc1ccccc1NC(=O)c1ccc(S(=O)(=O)N2CCCC(C)C2)cc1 (centres undefined)	-3%	-23%	-14%	-1	-8%	-7
COc1cc(OC)cc(C(=O)Nc2ccc(-c3nc4ccccc4o3)cc2)c1	-51%	-1%	3%	12	1%	48*
C=NC(C(=O)NC1C(=O)N2C1SC(C)(C)C2C(=O)O)c1ccccc1 (centres undefined)	/	-8%	/	/	/	/
CCN(CC)C(=O)CN1C(=O)COc2ccc(S(=O)(=O)N3CCOCC3)cc21	/	5%	/	/	/	/
CC1Cc2ccccc2N1C(=O)CN1C(=O)NC(C)(CCc2ccccc2)C1=O (centres undefined)	12%	-8%	-1%	14*	4%	-2
Cc1ccc(C(=O)n2c(-c3ccccc3)cnc2SCC(=O)Nc2ccccc2)cc1	-1%	-5%	12%	15*	2%	-3
CNC(=S)N/N=C(\C)c1ccc2c(c1)OCO2	/	-16%	22%	5	-2%	26
CCCc1cc(=O)oc2cc(OCC(=O)Nc3ccccn3)ccc12	-8%	-4%	3%	25*	-14%	67*
Cc1cccc(C)c1OCc1cc(C(=O)N2CC3C[C@@H]4CC2C[C@H](C3)C4)no1	-73%	2%	-2%	65*	-8%	96*
Brc1ccc(-c2csc(/N=C/N3CCCC3)n2)cc1	/	-3%	-10%	68*	-3%	67*
CC(=O)c1cccc(NC(=O)c2cccc3c(-c4cnn(C)c4)coc23)c1	/	-3%	/	/	/	/
O=C(N/N=C/c1cnc2ccccc2n1)c1cccc(F)c1	-14%	6%	2%	27*	0%	+
O=C(NC(=S)Nc1ccccc1F)C1CCCCC1	-9%	/	?	57*	-7%	61
Cc1ccccc1CC(=O)Nc1ccc2c(C)cc(=O)oc2c1	16%	3%	-1%	-3	0%	12
O=C1c2ccccc2CC1Sc1nnc(-c2ccccn2)o1 (centres undefined)	-11%	-22%	3%	17*	-8%	75*
Cc1ccc(NC(=O)Nc2ccc3c(c2)CCC3)cc1	-5%	3%	2%	48*	0%	54*
COc1ccc(C(C)(C)NC(=O)C2CCC(=O)N(C3CC3)C2)cc1OC (centres undefined)	0%	-1%	7%	2	3%	-6
CCC(CO)Oc1cc(NCc2ccccc2Cl)c2ncn(C(C)C)c2c1 (centres undefined)	/	-5%	2%	/	/	/
O=C1OC(c2ccccc2)=N/C1=C\N1CCCCC1	-46%	-8%	-7%	42*	4%	61*
Brc1ccc(N=Cc2ccccn2)cc1	-5%	-4%	3%	22*	-1%	54*
O=C(Nc1ccc(-c2nc3ncccc3o2)cc1)c1ccco1	-69%	-26%	-4%	27*	-1%	66*
CC1(C)CC(NC(=O)c2cc(S(=O)(=O)N3CCOCC3)c(Cl)cc2Cl)CC(C)(C)N1	/	-1%	2%	/	/	/
CCOC(=O)COc1ccc2c(=O)c(-c3ccccc3)coc2c1	-42%	0%	-7%	-6	-2%	-9
NS(=O)(=O)c1ccc(NC(=O)/C=C/c2cn(-c3ccccc3)nc2-c2cccc(Cl)c2)cc1	?	-6%	0%	-3	-1%	1
